# Results as given in PubChem BioAssay.
# Active and inactive are the calls of the source.
# How the values were obtained:
# [1] = small molecules captured by biotinylated probe aFSTL3 – biochemical, small-molecule microarray, fluorescence 635/667, stem cell growth factor project, primary screen (AID 1064); conditions: higher = more signal;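 note: measures binding of the biotinylated anti-FSTL3 antibody to printed compounds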
# [2] = binders from COS7 lysate, DM2A8 probe, primary screen, torsin A project, cell lysate, small-molecule microarray, fluorescence 635/667 (AID 1065); conditions: higher = more signal, COS7 lysate expressing mutant human TOR1A
# [3] = small molecules captured by biotinylated probe aFGF2 – biochemical, small-molecule microarray, fluorescence 635/667, stem cell growth factor project, primary screen (AID 1067); conditions: higher = more signal;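 note: measures binding of biotinylated aFGF2 protein to printed compounds on slides; z-score merges feature fluorescence and signal-to-noise across triplicate slides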
# [4] = small molecules captured by biotinylated probe aFGF10 – biochemical, small-molecule microarray, fluorescence 635/667, stem cell growth factor project, primary screen (AID 1071); conditions: higher = more signal;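 note: score merges 667 nm spot intensity and signal to noise from triplicate slides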
# [5] = target: Neurogenic locus notch homolog protein 2 (Homo sapiens) (UniProt Q04721); experiment: small molecules binding Notch2 protein – biochemical, small-molecule microarray, 635 nm fluorescence, stem cell growth factors, primary screen (AID 1073); conditions: higher = more signal
# Sequence of Neurogenic locus notch homolog protein 2 (Homo sapiens) (Q04721 whole entry, looked up, canonical isoform): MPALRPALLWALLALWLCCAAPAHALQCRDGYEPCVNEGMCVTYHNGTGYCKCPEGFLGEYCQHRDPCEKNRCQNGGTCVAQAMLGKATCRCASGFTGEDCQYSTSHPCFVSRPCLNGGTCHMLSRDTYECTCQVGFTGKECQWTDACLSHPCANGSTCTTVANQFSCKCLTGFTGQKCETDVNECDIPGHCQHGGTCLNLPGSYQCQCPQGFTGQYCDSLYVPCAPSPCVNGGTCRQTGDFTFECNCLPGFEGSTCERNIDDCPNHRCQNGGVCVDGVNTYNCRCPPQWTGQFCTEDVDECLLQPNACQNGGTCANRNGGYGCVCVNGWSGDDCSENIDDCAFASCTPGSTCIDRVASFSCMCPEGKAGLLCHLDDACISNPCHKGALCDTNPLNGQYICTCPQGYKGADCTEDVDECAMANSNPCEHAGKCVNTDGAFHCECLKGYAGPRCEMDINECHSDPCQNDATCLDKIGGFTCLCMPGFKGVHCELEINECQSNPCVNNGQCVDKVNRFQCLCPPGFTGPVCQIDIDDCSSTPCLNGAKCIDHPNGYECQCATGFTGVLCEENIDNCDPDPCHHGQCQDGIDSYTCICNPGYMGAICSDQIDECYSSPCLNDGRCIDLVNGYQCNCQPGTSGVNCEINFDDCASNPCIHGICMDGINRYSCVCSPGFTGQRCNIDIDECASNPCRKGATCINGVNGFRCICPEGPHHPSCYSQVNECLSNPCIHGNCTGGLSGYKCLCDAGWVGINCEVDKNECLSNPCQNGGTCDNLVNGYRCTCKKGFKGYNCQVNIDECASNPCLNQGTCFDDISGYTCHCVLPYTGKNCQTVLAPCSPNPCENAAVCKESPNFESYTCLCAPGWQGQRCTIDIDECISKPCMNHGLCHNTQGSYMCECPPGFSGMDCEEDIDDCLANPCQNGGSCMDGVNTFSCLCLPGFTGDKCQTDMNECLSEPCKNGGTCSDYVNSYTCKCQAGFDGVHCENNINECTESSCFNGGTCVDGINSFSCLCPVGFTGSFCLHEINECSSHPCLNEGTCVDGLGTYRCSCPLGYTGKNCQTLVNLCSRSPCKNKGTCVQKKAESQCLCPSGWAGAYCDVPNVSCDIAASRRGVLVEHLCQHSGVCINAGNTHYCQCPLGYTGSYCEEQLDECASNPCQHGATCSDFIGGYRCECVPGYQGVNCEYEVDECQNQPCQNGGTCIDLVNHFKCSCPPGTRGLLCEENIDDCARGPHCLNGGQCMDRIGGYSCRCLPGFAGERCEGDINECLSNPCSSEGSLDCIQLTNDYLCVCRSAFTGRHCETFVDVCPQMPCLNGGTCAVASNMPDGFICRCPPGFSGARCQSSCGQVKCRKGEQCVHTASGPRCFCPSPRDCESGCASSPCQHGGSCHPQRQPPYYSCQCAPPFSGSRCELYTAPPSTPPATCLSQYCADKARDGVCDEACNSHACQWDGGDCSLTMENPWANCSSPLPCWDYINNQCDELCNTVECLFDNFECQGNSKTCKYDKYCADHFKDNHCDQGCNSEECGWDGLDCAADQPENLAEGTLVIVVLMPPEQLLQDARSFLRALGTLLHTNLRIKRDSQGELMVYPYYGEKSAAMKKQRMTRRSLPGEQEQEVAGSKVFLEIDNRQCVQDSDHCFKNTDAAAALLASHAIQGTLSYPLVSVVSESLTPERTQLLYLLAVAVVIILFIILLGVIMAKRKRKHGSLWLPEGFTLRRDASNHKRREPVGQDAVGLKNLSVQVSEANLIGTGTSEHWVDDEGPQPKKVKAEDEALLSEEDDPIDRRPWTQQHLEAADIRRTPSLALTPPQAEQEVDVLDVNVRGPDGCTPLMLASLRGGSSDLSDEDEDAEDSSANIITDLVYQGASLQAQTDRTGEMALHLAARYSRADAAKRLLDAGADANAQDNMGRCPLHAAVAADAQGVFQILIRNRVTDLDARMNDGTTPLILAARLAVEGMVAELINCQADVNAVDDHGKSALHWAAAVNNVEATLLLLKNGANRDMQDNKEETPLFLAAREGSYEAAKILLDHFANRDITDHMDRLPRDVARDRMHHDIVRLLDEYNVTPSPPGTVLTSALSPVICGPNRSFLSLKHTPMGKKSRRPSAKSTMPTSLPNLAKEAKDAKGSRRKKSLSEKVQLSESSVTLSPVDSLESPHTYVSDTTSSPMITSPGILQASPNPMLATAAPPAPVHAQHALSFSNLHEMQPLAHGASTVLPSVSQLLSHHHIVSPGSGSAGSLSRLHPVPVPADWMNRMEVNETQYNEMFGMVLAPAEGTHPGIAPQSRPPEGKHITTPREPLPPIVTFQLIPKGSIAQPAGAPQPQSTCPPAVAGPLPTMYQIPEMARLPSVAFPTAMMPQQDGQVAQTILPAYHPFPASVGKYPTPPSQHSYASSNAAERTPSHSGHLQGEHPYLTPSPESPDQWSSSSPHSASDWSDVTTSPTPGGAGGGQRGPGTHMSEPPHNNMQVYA
# [6] = target: Pro-neuregulin-1, membrane-bound isoform (Homo sapiens) (UniProt Q02297); experiment: small molecules binding neuregulin-1 protein – biochemical, small-molecule microarray, fluorescence 635/667, psychiatric disease protein project, primary screen (AID 1075); conditions: NRG1 binding, 635 nm fluorescence, higher = more signal;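 note: score combines 667 nm spot fluorescence with signal to noise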
# Sequence of Pro-neuregulin-1, membrane-bound isoform (Homo sapiens) (Q02297 whole entry, looked up, the tested form may be a part, canonical isoform): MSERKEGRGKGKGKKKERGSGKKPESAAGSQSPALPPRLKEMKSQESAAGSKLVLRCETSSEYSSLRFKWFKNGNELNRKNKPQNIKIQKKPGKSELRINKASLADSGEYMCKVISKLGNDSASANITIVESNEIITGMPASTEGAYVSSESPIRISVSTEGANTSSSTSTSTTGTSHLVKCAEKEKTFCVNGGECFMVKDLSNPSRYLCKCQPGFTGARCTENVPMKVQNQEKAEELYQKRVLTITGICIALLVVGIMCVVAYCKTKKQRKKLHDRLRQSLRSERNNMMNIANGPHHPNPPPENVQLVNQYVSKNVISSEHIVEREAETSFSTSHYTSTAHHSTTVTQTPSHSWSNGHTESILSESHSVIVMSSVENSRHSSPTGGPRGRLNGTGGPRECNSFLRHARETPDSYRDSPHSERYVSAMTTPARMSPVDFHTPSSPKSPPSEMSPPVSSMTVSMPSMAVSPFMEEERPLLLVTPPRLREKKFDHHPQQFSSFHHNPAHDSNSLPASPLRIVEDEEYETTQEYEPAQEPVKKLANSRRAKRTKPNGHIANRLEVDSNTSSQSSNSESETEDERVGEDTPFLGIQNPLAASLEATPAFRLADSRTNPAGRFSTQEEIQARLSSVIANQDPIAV
# [7] = system: Neuregulin-1 EGF-like domain; experiment: small molecules binding NRG1 EGF domain – biochemical, small-molecule microarray, 635 nm fluorescence, primary screen (AID 1081); conditions: higher = more signal;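 note: binding of the protein to compounds printed on small-molecule microarray slides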
# [8] = FRG1 expression reporter modulators in myotubes – cell-based, C2C12 myotubes, firefly/Renilla luciferase, luminescence, FRG1 inhibition for FSHD, primary screen (AID 1084); conditions: FRG1 promoter luciferase, higher = more signal, called active from +8 up or from −8 down
# [9] = small molecules captured by biotinylated probe aFST – biochemical, small-molecule microarray, fluorescence 635/667, stem cell growth factor project, primary screen (AID 1086); conditions: higher = more signal;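 note: score merges 667 nm fluorescence with signal-to-noise of each printed compound spot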
# [10] = binders of probe aHhip on microarray, primary screen, stem cell growth factor project, biochemical, small-molecule microarray, fluorescence 635/667 (AID 1087); conditions: higher = more signal;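 note: score merges spot fluorescence at 667nm with spot signal to noise ratio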
# [11] = system: PRMT1 (protein arginine N-methyltransferase 1); experiment: small molecules binding arginine methyltransferase PRMT1 – biochemical, small-molecule microarray, 635 nm fluorescence, primary screen (AID 1088); conditions: higher = more signal;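 note: binding of Prmt1 protein to compounds spotted on small-molecule microarray slides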
# [12] = growth effects on S. cerevisiae YJM789 – YJM789 clinical isolate, OD600, 24 h, basal, primary screen (AID 1089); conditions: higher = more signal, called active from +8 up or from −8 down;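 note: growth of clinical yeast isolate S. cerevisiae YJM 789 seeded 1000 cells per well; test concentration not given here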
# [13] = S. pombe growth modifiers, basal conditions – strain 972, OD600, 24 h, no modulator, primary screen (AID 1090);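 note: basal condition with compound alone and no growth modifier present; test concentration not given here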; conditions: S. pombe 972 growth, higher = more signal, called active from +8 up or from −8 down
# [14] = budding yeast growth modifiers under rapamycin – strain BY4716, OD600, 96 h, primary screen (AID 1091); note: test concentration not given here; conditions: S. cerevisiae BY4716 + rapamycin, higher = more signal, called active from +8 up or from −8 down
# [15] = target: Torsin-1A-interacting protein 2 (Homo sapiens) (UniProt Q8NFQ8); experiment: small molecules binding lysate-expressed LULL1 – cell lysate, human LULL1 lysate, 635/667 nm fluorescence, primary screen (AID 1092); conditions: small-molecule microarray, hLULL1 lysate binding, 635 nm fluorescence; higher = more signal;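 note: probe is lysate of COS7 cells overexpressing human LULL1; score merges per-feature 667 nm fluorescence with signal-to-noise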
# Sequence of Torsin-1A-interacting protein 2 (Homo sapiens) (Q8NFQ8 whole entry, looked up): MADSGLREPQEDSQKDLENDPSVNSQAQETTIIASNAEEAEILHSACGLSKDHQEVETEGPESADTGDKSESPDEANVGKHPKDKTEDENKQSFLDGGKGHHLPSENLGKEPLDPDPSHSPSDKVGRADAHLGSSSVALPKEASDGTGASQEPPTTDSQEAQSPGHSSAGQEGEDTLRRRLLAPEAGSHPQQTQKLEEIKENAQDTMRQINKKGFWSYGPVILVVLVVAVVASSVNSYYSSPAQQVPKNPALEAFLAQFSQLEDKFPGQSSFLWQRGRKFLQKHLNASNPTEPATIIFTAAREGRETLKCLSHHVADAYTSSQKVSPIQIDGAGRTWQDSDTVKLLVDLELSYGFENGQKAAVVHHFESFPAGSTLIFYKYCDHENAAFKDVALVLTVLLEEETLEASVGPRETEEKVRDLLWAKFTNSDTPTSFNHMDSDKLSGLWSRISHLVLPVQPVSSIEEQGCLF
# [16] = optical density change of DRC41 E. coli – strain DRC41, OD650, 24 h, E. coli filamentation project, primary screen (AID 1093);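 note: MC1000 strain lacking acrAB efflux and sulA so SOS filamentation is blocked; test concentration not given here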; conditions: E. coli DRC41 growth, higher = more signal, called active from +8 up or from −8 down
# [17] = probe aLefty2 binding to arrayed compounds – biochemical, biotinylated probe, 635/667 nm fluorescence, primary screen (AID 1094); conditions: small-molecule microarray, higher = more signal;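 note: score merges spot fluorescence near 667 nm with spot signal-to-noise ratio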
# [18] = system: Noggin (protein binding on small-molecule microarray); experiment: small molecules binding Noggin protein – biochemical, 635/667 nm fluorescence, primary screen (AID 1095); conditions: 635 nm fluorescence, higher = more signal;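 note: score merges 667 nm feature fluorescence with signal to noise over triplicate slides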
# [19] = target: Neurogenic locus notch homolog protein 3 (Homo sapiens) (UniProt Q9UM47); experiment: small molecules binding NOTCH3 protein – biochemical, 635/667 nm fluorescence, primary screen (AID 1096); conditions: small-molecule microarray, 635 nm fluorescence, higher = more signal
# [20] = probe aEGFR binding to arrayed compounds – biochemical, biotinylated probe, 635/667 nm fluorescence, primary screen (AID 1097); conditions: small-molecule microarray, higher = more signal;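 note: probe is a biotinylated anti-EGFR antibody binding compounds printed on slides; score combines fluorescence near 667 nm and signal to noise of each spot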
Structure (SMILES),composite z-score [1],composite z-score [2],composite z-score [3],composite z-score [4],composite z-score [5],composite z-score [6],composite z-score [7],z-score [8],composite z-score [9],composite z-score [10],composite z-score [11],z-score [12],z-score [13],z-score [14],composite z-score [15],z-score [16],composite z-score [17],composite z-score [18],composite z-score [19],composite z-score [20]
COC(=O)C(CC#Cc1ccc2c(c1)[C@]1(C(=O)N2)[C@H](C(=O)N2CCCCCCC2)[C@H]2C(=O)O[C@H](c3ccccc3)[C@H](c3ccccc3)N2[C@@H]1c1ccccc1OCCO)C(=O)OC,3.68,2.84,1.03,1.26,1.75,2.65,1.38,0.695 (inactive),3.61,3.1,1.54,0.293 (inactive),-0.97 (inactive),0.172 (inactive),5.3,-0.823 (inactive),1.89,2.44,1.02,1.46
O=C(NCc1ccccc1)[C@@H]1c2ccccc2C(=O)N(C2CCCCC2)[C@H]1c1ccc(CO)cc1,-1.15,0.149,-0.0407,0.57,-0.287,1.68,1.38,-1.48 (inactive),-0.309,-0.283,1.47,-0.406 (inactive),-0.577 (inactive),0.39 (inactive),2.53,-0.175 (inactive),-0.322,1.41,1.03,-0.352
[N-]=[N+]=NCc1ccccc1[C@H]1OC(c2ccc(OCCCO)cc2)=N[C@@]1(Cc1ccccc1)C(=O)NCC(O)CO (stereo not given in full),0.835,0.768,-0.127,0.407,0.641,1.65,0.565,-0.0633 (inactive),0.1,-0.146,1.25,-0.286 (inactive),0.669 (inactive),-1.22 (inactive),3.5,0.203 (inactive),0.102,-0.116,-0.046,0.0073
O=C1OCC=C[C@H]2OC34C=CCN(Cc5ccccc5)C(=O)[C@H]3N(CCCO)C(=O)[C@@H]4[C@@H]12 (stereo not given in full),0.646,-0.815,0.0661,-0.17,-0.286,2.42,1.42,0.0735 (inactive),0.245,0.902,0.733,0.393 (inactive),-0.885 (inactive),-0.38 (inactive),3.71,2.76 (inactive),0.694,0.319,0.288,-0.0703
CCOC(=O)N1C(c2ccc(OCCCO)cc2)=NC(C(=O)OC)N1C(=O)OCC (stereo not given),-0.243,0.0754,0.0794,0.683,1.17,1.39,1.14,1.37 (inactive),0.424,-0.347,1.54,-0.925 (inactive),-0.265 (inactive),-1.32 (inactive),3.21,1.2 (inactive),0.174,1.42,1.09,-0.0325
COc1ccc([Si](C)(C)[C@H]2[C@H](CCO)O[C@@]3(C(=O)N(Cc4cccc(N5C(=O)c6cccc7cccc5c67)c4)c4ccccc43)[C@@H]2C)cc1,0.0761,-0.364,0.0253,0.404,-0.136,0.795,1,-1.43 (inactive),-0.26,-0.212,1.16,2.05 (inactive),1.23 (inactive),36.9 (active),2.1,0.879 (inactive),-0.205,0.492,0.344,-0.225
C[C@H]1C2[C@H](Cc3ccccc3)NC(=O)[C@]23C(=O)N[C@H](Cc2ccccc2)C(=O)N[C@H](Cc2ccccc2)C(=O)NC/C=C/CCC/C=C/C3[C@@H]2O[C@]12C (stereo not given in full),-0.367,0.881,-0.174,0.309,-0.163,0.365,1.21,4.86 (inactive),0.22,0.154,0.786,0.524 (inactive),-1.84 (inactive),0.254 (inactive),2.17,1.35 (inactive),-0.241,1.58,0.62,-0.152
CCN(CC)c1ccc(N2CC=CC34O[C@@H]5C=CCOC(=O)[C@@H]5[C@H]3C(=O)N(CCCCCO)[C@@H]4C2=O)cc1 (stereo not given in full),0.594,2.08,-0.129,-0.39,-0.866,1.42,1.53,-0.309 (inactive),-0.409,-0.0618,-0.456,-0.821 (inactive),-1.3 (inactive),-0.522 (inactive),2.74,1.29 (inactive),-0.138,-0.769,-0.589,-0.201
CC1CC/C=C\[C@H]2OC34C=CCN(CCN5CCOCC5)C(=O)[C@H]3N(CCCCCO)C(=O)[C@@H]4C2C(=O)O1 (stereo not given in full),-0.0823,-0.368,-0.21,-1.05,-0.777,-0.85,-0.358,0.209 (inactive),-0.633,-0.216,-0.632,-0.631 (inactive),-0.726 (inactive),-0.206 (inactive),-1.13,-0.497 (inactive),-0.339,-1.02,-1.17,-0.158
C=C(C)[C@@H]1CC=C(C(O)C2C=CC3C(=O)N(Cc4ccccc4)C(=O)C3N2n2cnnc2)CC1 (stereo not given in full),0.29,0.271,-0.0877,-0.215,-0.274,0.485,0.703,0.225 (inactive),0.325,0.208,-0.0461,-0.542 (inactive),0.312 (inactive),0.112 (inactive),1.3,-0.0792 (inactive),0.0864,-0.305,-0.191,-0.161
